Calls of active or inactive are those of the source.
Legend:
[1] = system: Human papillomavirus type 1a protein E7 (residues 44-93); assay: small molecules binding HPV E7 44-93 – biochemical, small-molecule microarray, residues 44-93, 635 nm fluorescence, primary screen (AID 1108); conditions: fluorescence 635 nm, higher = more signal;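 further: E7 fragment applied at 1 µg/mL in TBST for 1 h at 4 C; score combines spot fluorescence with its signal to noise ratio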
[2] = hepatitis C replication reporter changes, two-sided – Huh7 cells, luciferase reporter, HCV replication inhibitor project, primary screen (AID 1109); conditions: Huh7 HCV replicon luciferase reporter, 48 h; higher = more signal;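 further: huh7 hepatoma cells harbouring a luciferase neomycin HCV replicon reporter; luciferase luminescence as measure of HCV replicon replication; test concentration not given here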
[3] = target: Left-right determination factor 2 (Homo sapiens) (UniProt O00292); assay: small molecules binding LEFTY2 protein – biochemical, small-molecule microarray, 635 nm fluorescence scan, primary screen (AID 1110); conditions: higher = more signal
Sequence of Left-right determination factor 2 (Homo sapiens) (O00292 whole entry, looked up): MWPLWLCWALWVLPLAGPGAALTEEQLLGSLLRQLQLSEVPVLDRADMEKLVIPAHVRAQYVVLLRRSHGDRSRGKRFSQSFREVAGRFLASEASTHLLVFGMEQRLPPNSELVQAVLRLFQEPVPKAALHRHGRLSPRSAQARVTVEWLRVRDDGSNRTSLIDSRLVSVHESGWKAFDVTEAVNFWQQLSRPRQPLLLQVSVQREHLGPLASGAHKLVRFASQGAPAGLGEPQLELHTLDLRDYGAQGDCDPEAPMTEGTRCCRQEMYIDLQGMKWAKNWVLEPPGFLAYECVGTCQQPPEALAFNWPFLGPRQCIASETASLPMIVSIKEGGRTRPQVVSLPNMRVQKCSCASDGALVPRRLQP

[4] = target: Calmodulin-1 (Homo sapiens) (UniProt P0DP23); assay: small molecules binding calmodulin-1 with EGTA – biochemical, small-molecule microarray, Cy5-labelled CALM1, profiling panel (AID 1111); conditions: Cy5-CALM1 binding fluorescence, higher = more signal;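 further: labelled calmodulin applied in Tris saline Tween buffer holding calcium plus EGTA and DTT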
[5] = target: Calmodulin-1 (Homo sapiens) (UniProt P0DP23); assay: small molecules binding Ca-loaded calmodulin-1 – biochemical, small-molecule microarray, Cy5-labelled CALM1, plus calcium, artefact control for SMM control-protein annotation, profiling panel (AID 1112); conditions: Cy5-CALM1 binding fluorescence, higher = more signal;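 further: score merges spot fluorescence with signal to noise from triplicate slides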
[6] = probe aWnt5a binding to arrayed compounds – biochemical, biotinylated probe, 635/667 nm fluorescence, primary screen (AID 1113); conditions: small-molecule microarray, higher = more signal;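 further: score merges 667 nm fluorescence intensity with signal-to-noise per printed feature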
[7] = probe aShh binding to arrayed compounds – biochemical, biotinylated probe, 635/667 nm fluorescence, primary screen (AID 1114); conditions: small-molecule microarray, higher = more signal;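 further: probe is biotin-labelled aShh protein from a stem cell growth factor screen; measures binding of labelled protein to compounds printed on the slide; score merges feature fluorescence at 667 nm with signal-to-noise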
[8] = probe aNog binding to arrayed compounds – biochemical, biotinylated probe, 635/667 nm fluorescence, primary screen (AID 1115); conditions: small-molecule microarray, higher = more signal;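 further: probe is biotinylated aNog protein used at 0.15 µg/mL for 1 h at 4 C; z-score combines 667 nm fluorescence of each spot with its signal to noise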
[9] = target: Torsin-1A-interacting protein 1 (Homo sapiens) (UniProt Q5JTV8); assay: compound microarray binding of lysate hLAP1 – cell lysate, small-molecule microarray, COS7 lysate, 635/667 nm fluorescence, primary screen (AID 1116); conditions: 635 nm fluorescence, higher = more signal
Sequence of Torsin-1A-interacting protein 1 (Homo sapiens) (Q5JTV8 whole entry, looked up): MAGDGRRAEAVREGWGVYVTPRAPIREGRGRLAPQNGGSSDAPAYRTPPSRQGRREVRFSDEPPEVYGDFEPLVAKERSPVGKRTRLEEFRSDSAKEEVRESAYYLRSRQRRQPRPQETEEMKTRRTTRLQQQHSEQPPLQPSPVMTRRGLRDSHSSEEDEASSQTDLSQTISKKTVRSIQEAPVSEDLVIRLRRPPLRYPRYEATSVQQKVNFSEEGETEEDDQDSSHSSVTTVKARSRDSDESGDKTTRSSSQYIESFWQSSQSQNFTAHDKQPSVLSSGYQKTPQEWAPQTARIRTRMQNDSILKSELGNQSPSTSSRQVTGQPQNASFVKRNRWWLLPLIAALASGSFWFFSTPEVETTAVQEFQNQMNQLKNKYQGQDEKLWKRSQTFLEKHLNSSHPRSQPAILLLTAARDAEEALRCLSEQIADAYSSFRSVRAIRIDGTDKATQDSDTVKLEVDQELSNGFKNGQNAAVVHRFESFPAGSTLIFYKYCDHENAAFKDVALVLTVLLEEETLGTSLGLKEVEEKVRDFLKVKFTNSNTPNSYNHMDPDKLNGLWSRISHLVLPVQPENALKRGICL

[10] = target: Alpha-bungarotoxin (Bungarus multicinctus) (UniProt P60615); assay: compounds binding labelled alpha-BTX control protein – biochemical, small-molecule microarray, Alexa647 label, 635/667 nm fluorescence, artefact control for SMM control protein annotation, profiling panel (AID 1117); conditions: alpha-BTX-A647 binding fluorescence, higher = more signal
Sequence of Alpha-bungarotoxin (Bungarus multicinctus) (P60615 whole entry, looked up): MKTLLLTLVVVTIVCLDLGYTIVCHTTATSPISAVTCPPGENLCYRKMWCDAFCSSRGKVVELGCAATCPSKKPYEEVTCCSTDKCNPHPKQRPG

Albumin (Bos taurus) = Albumin (Bos taurus) (UniProt P02769); assay: compounds binding labelled BSA control protein – biochemical, small-molecule microarray, Alexa647 label, 635/667 nm fluorescence, artefact control for SMM control protein annotation, profiling panel (AID 1118); conditions: BSA-A647 binding, fluorescence 635 nm, higher = more signal;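 further: score merges 667 nm emission intensity and signal-to-noise per printed compound spot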
Sequence of Albumin (Bos taurus) (P02769 whole entry, looked up): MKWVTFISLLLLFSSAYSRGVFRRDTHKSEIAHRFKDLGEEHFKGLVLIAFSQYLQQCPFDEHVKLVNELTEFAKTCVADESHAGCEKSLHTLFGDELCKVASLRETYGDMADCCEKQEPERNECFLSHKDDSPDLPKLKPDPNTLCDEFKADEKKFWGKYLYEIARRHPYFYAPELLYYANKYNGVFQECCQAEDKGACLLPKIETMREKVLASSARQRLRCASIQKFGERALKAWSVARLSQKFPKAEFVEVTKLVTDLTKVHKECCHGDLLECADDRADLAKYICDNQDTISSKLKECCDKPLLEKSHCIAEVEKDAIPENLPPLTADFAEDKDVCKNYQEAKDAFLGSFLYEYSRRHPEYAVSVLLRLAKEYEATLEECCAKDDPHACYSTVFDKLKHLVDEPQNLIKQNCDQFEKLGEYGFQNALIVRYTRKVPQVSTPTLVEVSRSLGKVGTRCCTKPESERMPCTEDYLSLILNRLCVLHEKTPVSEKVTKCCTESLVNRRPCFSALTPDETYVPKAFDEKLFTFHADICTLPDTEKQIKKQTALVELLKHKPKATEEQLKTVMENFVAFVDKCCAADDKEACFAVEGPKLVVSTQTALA

[11] = probe aXIP binding to arrayed compounds – biochemical, NeuroSMM set, 635/667 nm fluorescence, primary screen (AID 1119); conditions: small-molecule microarray, higher = more signal, called active from +8 up or from −8 down;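 further: probe is the protein aXip251-270 applied at 1 µg/mL to compound-printed slides; binding of probe to printed compounds measured as 667 nm fluorescence plus signal to noise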
[12] = probe aNOTCH3 binding on compound microarray – biochemical, small-molecule microarray, 635/667 nm fluorescence, primary screen (AID 1120); conditions: higher = more signal;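 further: probe is a biotin-tagged antibody raised against NOTCH3 rather than NOTCH3 protein; score merges spot fluorescence near 667 nm with spot signal to noise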
[13] = probe aNOTCH2 binding on compound microarray – biochemical, small-molecule microarray, 635/667 nm fluorescence, primary screen (AID 1121); conditions: higher = more signal;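 further: score merges feature fluorescence read at 667 nm with its signal to noise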
[14] = target: Carbonic anhydrase 2 (Homo sapiens) (UniProt P00918); assay: compounds binding carbonic anhydrase 2 – biochemical, small-molecule microarray, Alexa647-labelled CAII, profiling panel (AID 1122); conditions: CAII-A647 binding fluorescence, higher = more signal
[15] = COS7 lysate on small-molecule microarray, probe aHis, 635 nm (AID 1123); conditions: COS7 cell lysate, fluorescence, higher = more signal;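 further: z-score combines 667nm fluorescence intensity with signal-to-noise per printed compound spot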
[16] = probe aLAP1 signal on lysate-treated microarray – cell lysate, small-molecule microarray, COS7 lysate, primary screen (AID 1124); conditions: probe aLAP1, fluorescence, higher = more signal;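 further: lysate comes from COS7 cells expressing LAP1 and is applied at 0.3 µg/mL; score merges spot fluorescence near 667 nm with signal-to-noise over triplicate slides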
Sam68 (KHDRBS1) = assay: compounds binding KHDRBS1 protein – biochemical, small-molecule microarray, 635 nm fluorescence, primary screen (AID 1125); conditions: higher = more signal;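 further: score merges 667 nm channel intensity with signal to noise over triplicate slides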
[17] = system: Chordin-like protein 2 (CHRDL2); assay: compounds binding chordin-like 2 – biochemical, small-molecule microarray, 635 nm fluorescence, primary screen (AID 1126); conditions: fluorescence 635 nm, higher = more signal;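 further: printed compound slides probed with Chrdl2 protein at 4 µg/mL for 1 h at 4 C; score merges 667 nm emission intensity with signal to noise over three replicate slides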
[18] = target: Concanavalin-A (Canavalia ensiformis) (UniProt P02866); assay: compounds binding concanavalin A lectin – biochemical, small-molecule microarray, Alexa647 label, 635 nm, artefact control for SMM control protein annotation, primary screen (AID 1127); conditions: ConA-A647 binding fluorescence, higher = more signal;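 further: z combines 667 nm emission intensity with signal-to-noise across three replicate slides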
Sequence of Concanavalin-A (Canavalia ensiformis) (P02866 whole entry, looked up): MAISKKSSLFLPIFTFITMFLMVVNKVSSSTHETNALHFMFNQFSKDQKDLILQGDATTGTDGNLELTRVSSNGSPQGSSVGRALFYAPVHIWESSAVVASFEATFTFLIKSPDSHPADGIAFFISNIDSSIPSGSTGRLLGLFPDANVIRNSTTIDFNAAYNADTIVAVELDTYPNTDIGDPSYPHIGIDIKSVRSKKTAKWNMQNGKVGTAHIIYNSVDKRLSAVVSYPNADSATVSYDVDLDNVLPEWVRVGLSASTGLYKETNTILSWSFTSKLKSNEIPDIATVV

Structure (SMILES) | composite z-score [1] | z-score [2] | composite z-score [3] | composite z-score [4] | composite z-score [5] | composite z-score [6] | composite z-score [7] | composite z-score [8] | composite z-score [9] | composite z-score [10] | composite z-score (Albumin (Bos taurus)) | composite Z-score [11] | composite z-score [12] | composite z-score [13] | composite z-score [14] | composite z-score [15] | composite z-score [16] | composite z-score (Sam68 (KHDRBS1)) | composite z-score [17] | composite z-score [18]
COC(=O)c1ccc(OC)c(/C=C\CC(OC(C)=O)c2ccccc2)c1 (stereo not given) | -0.5 | -1.14 | 0.374 | 0.461 | 0.193 | -0.237 | 0.0668 | -0.397 | -0.129 | 0.808 | 0.652 | -0.192 (inactive) | -0.276 | -0.149 | 0.971 | 0.718 | -0.0984 | -0.215 | 1.1 | 1.15
[N-]=[N+]=Nc1ccccc1[C@H]1OC(c2ccc(OCCCO)cc2)=N[C@@]1(CCS(=O)(=O)c1ccccc1)C(=O)O | 0.447 | 0.86 | -0.512 | 1.16 | 0.373 | -0.131 | 0.0278 | 1.01 | 2 | 0.582 | 0.622 | 0.254 (inactive) | -0.0647 | 0.0278 | 0.419 | 2.77 | 0.425 | 0.0569 | -0.378 | 0.475
C=C(C(=O)CC[C@H](OC(C)=O)c1ccc(OCCO)cc1)C(C)C | -0.268 | -4.11 | 1.03 | -0.189 | -1.39 | -0.1 | -0.0157 | -0.0965 | 0.949 | 1.05 | 0.531 | 0.277 (inactive) | 0.0569 | -0.132 | 0.708 | 0.354 | 1.15 | 0.564 | 0.615 | 0.846
O=c1oc(-c2ccccc2)nc2cc(Br)ccc12 | 0.55 | -1.04 | 0.69 | -0.0114 | -0.427 | -0.117 | -0.221 | -0.221 | 0.503 | 0.318 | -0.163 | -0.12 (inactive) | -0.0647 | -0.0984 | -0.0912 | 0.704 | 0.107 | 0.0872 | 0.875 | 0.666
O=c1cccc(C=Cc2ccccc2)o1 | -0.64 | -0.854 | -1.31 | -0.471 | -0.274 | -0.145 | 0.147 | -0.411 | -0.363 | -0.374 | -0.828 | 0.0786 (inactive) | -0.178 | -0.126 | -0.228 | -0.386 | 0.224 | -0.0848 | -1.58 | -0.514
COc1ccccc1CN1C(=O)c2ccccc2[C@@H](C(=O)NCCN2CCOCC2)[C@@H]1c1ccc(CO)cc1 | 0.623 | -1.64 | -0.725 | -0.652 | 0.0041 | -0.185 | 0.123 | -0.232 | 1.01 | -0.737 | 0.305 | -0.275 (inactive) | -0.0824 | -0.0548 | 0.769 | 1.29 | 1.08 | 0.287 | -0.159 | -0.15
CCCCC=C[C@@H](NC(=O)c1ccc(C(=O)OC)cc1)c1ccccc1 | 1.1 | -1.36 | 0.107 | 0.168 | -0.128 | -0.15 | 0.0711 | 0.122 | 0.0279 | 0.926 | 0.924 | -0.213 (inactive) | 0.313 | -0.171 | 0.235 | 1.81 | 0.327 | 1.15 | -0.14 | 0.887
CC(C)NC(=O)[C@@H]1c2ccccc2C(=O)N(Cc2ccccc2Cl)[C@H]1c1ccc(CO)cc1 | 1.17 | -0.657 | -0.998 | -0.0984 | 0.29 | -0.13 | -0.0769 | 0.139 | 1.25 | -0.436 | 0.07 | 0.757 (inactive) | -0.205 | -0.121 | 0.651 | 1.29 | 0.661 | 1.03 | -0.296 | -0.0903
COCCOC(=O)N1C(=O)[C@@]2(c3cc(C#CCNC(N)=O)ccc31)[C@H](c1ccccc1OCCO)N1[C@H](c3ccccc3)[C@H](c3ccccc3)OC(=O)[C@H]1[C@@H]2C(N)=O | 1.18 | -0.733 | 0.54 | 0.451 | 0.664 | 0.0253 | -0.229 | -0.314 | -0.0837 | 1.18 | -0.117 | -0.479 (inactive) | -0.0345 | -0.148 | 0.475 | -0.726 | 0.177 | 1.22 | 0.616 | 1.18
O=C1C[C@@](C(=O)NC2CC2)(c2ccc([N+](=O)[O-])cc2)[C@@H](c2ccc(CO)cc2)N1CC12CC3CC(CC(C3)C1)C2 | 0.869 | -2.39 | -0.523 | 0.557 | -0.0787 | -0.0751 | -0.147 | 0.11 | 0.471 | 0.601 | 0.374 | -0.172 (inactive) | -0.0236 | -0.0091 | 0.22 | 0.681 | -0.107 | 0.684 | -0.203 | 1
CC(C)Cc1ccc(CN2CC[C@@H](NS(=O)(=O)c3ccccc3)C2)cc1 | 0.429 | -4.17 | 0.0423 | -0.856 | -0.859 | -0.176 | -0.455 | -0.438 | -0.633 | -0.577 | -0.623 | 0.119 (inactive) | -0.187 | -0.173 | -0.114 | 0.48 | 0.0054 | 0.532 | 0.449 | -0.36

Reference: PubChem BioAssay
